Targets with a hit are over-represented here; the source holds about 7,900 in all. About 0.6% of all pairs of compound and target were hits. Values without a mark were called inactive.

UniProt P56962, sequence (P56962 whole entry, looked up): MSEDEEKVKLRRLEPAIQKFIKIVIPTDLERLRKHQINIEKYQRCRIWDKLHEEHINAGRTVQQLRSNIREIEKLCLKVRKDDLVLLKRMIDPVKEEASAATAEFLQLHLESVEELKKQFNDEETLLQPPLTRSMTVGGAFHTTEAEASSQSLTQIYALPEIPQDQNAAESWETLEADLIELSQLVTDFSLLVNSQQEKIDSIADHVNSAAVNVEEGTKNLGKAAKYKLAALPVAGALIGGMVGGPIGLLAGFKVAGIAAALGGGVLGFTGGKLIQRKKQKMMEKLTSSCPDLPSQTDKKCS
UniProt Q8WU79, sequence (Q8WU79 whole entry, looked up): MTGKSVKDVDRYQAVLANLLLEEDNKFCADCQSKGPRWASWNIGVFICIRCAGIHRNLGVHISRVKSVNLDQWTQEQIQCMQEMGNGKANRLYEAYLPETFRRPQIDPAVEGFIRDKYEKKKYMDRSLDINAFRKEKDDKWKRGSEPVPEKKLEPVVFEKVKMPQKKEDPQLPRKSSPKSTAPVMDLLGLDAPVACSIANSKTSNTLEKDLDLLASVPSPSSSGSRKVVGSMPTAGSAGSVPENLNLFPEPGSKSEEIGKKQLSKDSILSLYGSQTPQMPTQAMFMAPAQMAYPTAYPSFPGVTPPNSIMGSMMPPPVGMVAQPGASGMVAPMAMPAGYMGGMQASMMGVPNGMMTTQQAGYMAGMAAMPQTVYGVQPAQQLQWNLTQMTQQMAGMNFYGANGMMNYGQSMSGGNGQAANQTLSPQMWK
UniProt O95926, sequence (O95926 whole entry, looked up): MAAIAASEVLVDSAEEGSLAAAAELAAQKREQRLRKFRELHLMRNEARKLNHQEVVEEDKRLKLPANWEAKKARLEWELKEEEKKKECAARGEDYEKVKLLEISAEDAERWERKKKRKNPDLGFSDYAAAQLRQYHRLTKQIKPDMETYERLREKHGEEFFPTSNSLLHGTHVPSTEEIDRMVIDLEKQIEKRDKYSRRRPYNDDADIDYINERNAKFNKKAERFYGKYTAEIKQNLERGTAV
UniProt P40763, sequence (P40763 whole entry, looked up): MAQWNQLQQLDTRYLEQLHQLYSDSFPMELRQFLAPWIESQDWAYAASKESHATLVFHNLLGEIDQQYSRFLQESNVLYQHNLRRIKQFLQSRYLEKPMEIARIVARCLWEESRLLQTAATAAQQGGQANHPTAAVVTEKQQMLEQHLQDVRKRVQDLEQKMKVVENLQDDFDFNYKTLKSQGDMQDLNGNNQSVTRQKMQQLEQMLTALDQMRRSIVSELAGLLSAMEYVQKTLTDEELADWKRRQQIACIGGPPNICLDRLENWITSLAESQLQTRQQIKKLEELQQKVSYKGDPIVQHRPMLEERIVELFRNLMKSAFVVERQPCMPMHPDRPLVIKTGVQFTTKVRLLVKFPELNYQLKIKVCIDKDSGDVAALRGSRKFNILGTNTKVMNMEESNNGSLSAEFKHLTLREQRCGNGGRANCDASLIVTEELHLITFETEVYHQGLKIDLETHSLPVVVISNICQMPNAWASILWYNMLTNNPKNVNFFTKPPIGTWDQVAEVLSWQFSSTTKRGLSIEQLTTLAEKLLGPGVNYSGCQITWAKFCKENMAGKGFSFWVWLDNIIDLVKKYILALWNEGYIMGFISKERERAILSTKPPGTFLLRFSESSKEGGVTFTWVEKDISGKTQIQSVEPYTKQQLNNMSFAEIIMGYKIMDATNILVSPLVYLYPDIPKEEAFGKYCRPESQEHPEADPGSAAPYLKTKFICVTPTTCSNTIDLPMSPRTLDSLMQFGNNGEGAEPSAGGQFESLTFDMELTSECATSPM
UniProt Q01085, sequence (Q01085 whole entry, looked up): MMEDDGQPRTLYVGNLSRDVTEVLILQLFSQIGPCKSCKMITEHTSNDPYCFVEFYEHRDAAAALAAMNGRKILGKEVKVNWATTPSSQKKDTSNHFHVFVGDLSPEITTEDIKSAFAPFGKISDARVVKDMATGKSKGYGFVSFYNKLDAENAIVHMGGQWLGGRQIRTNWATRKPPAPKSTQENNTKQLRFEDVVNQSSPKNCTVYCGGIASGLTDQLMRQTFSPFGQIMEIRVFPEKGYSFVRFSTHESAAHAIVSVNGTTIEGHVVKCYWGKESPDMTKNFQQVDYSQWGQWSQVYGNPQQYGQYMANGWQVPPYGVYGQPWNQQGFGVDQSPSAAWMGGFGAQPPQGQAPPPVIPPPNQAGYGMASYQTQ
UniProt P05455, sequence (P05455 whole entry, looked up): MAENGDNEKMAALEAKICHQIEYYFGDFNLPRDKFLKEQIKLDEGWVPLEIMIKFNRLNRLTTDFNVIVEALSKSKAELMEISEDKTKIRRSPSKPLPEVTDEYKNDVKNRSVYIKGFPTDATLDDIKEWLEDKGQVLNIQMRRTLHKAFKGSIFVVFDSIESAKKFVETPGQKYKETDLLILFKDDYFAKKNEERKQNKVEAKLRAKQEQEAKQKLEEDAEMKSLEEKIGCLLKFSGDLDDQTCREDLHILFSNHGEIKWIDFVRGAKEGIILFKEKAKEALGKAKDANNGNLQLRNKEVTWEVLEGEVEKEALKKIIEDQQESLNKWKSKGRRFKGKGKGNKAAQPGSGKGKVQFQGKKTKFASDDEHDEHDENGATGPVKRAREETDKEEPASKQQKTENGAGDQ
UniProt Q9H4L7, sequence (Q9H4L7 whole entry, looked up): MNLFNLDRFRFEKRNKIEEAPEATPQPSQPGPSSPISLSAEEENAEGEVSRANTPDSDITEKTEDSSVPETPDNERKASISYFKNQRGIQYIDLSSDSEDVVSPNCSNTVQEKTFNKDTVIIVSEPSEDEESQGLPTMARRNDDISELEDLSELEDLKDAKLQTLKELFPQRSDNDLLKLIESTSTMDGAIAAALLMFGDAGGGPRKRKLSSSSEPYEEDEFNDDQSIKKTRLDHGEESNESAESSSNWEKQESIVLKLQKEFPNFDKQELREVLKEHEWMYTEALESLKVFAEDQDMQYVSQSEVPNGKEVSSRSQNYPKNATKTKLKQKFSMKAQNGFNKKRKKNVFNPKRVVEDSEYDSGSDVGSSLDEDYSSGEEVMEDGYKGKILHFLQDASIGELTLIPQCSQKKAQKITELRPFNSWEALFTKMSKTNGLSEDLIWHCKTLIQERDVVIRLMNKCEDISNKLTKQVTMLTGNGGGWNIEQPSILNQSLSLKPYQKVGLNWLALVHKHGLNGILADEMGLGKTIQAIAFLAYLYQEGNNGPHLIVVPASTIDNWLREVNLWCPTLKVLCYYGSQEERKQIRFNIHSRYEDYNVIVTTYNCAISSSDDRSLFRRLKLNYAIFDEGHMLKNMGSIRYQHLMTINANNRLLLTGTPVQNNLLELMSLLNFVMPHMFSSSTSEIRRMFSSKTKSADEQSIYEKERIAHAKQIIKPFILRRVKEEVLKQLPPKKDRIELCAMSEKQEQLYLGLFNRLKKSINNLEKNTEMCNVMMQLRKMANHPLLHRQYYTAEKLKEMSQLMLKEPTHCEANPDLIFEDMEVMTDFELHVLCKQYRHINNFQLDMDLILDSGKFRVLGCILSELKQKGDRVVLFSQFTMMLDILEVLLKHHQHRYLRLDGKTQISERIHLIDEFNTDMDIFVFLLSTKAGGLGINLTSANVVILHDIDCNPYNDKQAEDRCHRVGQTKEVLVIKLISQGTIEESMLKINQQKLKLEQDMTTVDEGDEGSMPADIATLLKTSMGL
UniProt Q9UDY2, sequence (Q9UDY2 whole entry, looked up): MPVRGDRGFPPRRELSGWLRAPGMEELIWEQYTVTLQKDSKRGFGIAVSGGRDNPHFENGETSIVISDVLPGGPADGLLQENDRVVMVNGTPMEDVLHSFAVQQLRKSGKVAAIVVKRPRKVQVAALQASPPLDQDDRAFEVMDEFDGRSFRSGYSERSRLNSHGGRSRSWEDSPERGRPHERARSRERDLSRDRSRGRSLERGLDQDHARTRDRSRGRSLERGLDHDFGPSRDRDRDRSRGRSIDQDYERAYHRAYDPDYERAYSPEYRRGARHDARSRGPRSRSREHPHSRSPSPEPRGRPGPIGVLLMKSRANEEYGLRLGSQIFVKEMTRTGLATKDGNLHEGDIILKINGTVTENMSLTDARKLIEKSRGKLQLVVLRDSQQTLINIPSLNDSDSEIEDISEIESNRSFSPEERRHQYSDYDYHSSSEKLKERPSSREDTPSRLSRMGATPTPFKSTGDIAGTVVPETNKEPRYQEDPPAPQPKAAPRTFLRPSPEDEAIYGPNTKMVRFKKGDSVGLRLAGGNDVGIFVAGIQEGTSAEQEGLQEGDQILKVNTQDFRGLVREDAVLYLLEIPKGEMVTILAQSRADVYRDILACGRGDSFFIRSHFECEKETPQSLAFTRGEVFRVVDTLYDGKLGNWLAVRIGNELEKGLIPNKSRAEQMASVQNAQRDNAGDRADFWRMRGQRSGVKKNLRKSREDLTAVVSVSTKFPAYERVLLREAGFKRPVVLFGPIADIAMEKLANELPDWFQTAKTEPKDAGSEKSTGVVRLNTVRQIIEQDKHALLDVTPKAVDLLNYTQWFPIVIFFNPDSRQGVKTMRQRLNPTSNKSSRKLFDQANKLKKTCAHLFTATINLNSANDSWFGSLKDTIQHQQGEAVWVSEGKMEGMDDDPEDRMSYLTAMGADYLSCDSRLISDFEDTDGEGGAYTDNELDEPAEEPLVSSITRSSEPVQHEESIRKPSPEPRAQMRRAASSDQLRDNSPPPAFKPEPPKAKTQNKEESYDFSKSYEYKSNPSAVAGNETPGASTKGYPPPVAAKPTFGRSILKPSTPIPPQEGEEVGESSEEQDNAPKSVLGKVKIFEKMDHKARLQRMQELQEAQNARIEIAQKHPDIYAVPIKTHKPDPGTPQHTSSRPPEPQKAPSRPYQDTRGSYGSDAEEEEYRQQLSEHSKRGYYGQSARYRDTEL
UniProt P30626, sequence (P30626 whole entry, looked up): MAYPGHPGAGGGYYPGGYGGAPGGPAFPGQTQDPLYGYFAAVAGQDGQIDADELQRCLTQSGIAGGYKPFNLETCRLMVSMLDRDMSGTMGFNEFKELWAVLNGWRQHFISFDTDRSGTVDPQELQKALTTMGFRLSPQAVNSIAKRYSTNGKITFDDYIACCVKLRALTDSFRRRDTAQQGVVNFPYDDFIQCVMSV

Compound in this assay: Cc1ccc(C(=O)N(CCCN)[C@@H](c2nc3cc(Cl)ccc3c(=O)n2Cc2ccccc2)C(C)C)cc1 [ispinesib]
The experiment in a line: log2 fold change, soluble protein after heating vs DMSO (PISA); higher = thermal stabilisation; K562 cells, 10 uM, 30 min; active = over 0.2 and 3.5 SD of the protein, either way, in both replicates (recomputed). A digest of the protocol: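 For each measurement, 10 μM compound was applied for 30 min to K562 cells at 2×10^6 cells/mL. Aliquots were heated for 3 min across 48°C-58°C, pooled, and extracted in PBS with 0.5% NP-40 at 4°C; the supernatant after 21,000xg for 90 min was soluble protein. This was quantified by TMTpro 16plex LC-MS/MS with channel sums equalised, and thermal stability was reported relative to control samples from duplicates, on a log2 fold-change scale.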
Take STAT5B (UniProt P51692): the log2 fold change was -0.082. Then STAT3 (UniProt P40763), with -0.03; and STAM2 (UniProt O75886), with -0.049. With TIAL1 isoform 2 (UniProt Q01085) the figure was 0.01; with SLC38A9 (UniProt Q8NBW4), -0.474 (active); with STAT5A (UniProt P42229), 0.275. Consider SNX5 (UniProt Q9Y5X3), for which the log2 fold change is -0.236. With SMARCE1 (UniProt Q969G3) the figure was 0.048; with SRSF3 (UniProt P84103), -0.095; with SMC5 (UniProt Q8IY18), 0.092.

Regarding SNX1 (UniProt Q13596), the log2 fold change was -0.252. With TARBP1 (UniProt Q13395) the figure was 0.026; with STX17 (UniProt P56962), -0.246; with SMARCAD1 isoform 2 (UniProt Q9H4L7), 0. TIMM10 (UniProt P62072): the log2 fold change was 0.103. Turning to SPCS2 (UniProt Q15005), the log2 fold change was 0.085. As for SMAP2 (UniProt Q8WU79), the log2 fold change is -0.006. Then TK1 (UniProt P04183), with 0.017; and TIMM44 (UniProt O43615), with -0.128; and TIMM29 (UniProt Q9BSF4), with 0.033.

In the case of SRI (UniProt P30626), the log2 fold change was 0.353 (active). As for SORT1 (UniProt Q99523), the log2 fold change is -0.032. On to SLC7A6 (UniProt Q92536), for which the log2 fold change is 0.17. Turning to SYF2 (UniProt O95926), the log2 fold change was -0.079.

As for STK25 (UniProt O00506), the log2 fold change was -0.071. With SYMPK (UniProt Q92797) the figure was -0.023. Then SP1 (UniProt P08047), with -0.113; and SSB (UniProt P05455), with -0.02; and STARD3NL (UniProt O95772), with -0.256.

In the case of SPG21 (UniProt Q9NZD8), the log2 fold change is -0.093. For the target SRP68 (UniProt Q9UHB9), the log2 fold change was -0.209. As for TJP2 isoform 7 (UniProt Q9UDY2), the log2 fold change is -0.065.

SPPL2B (UniProt Q8TCT7): the log2 fold change was -0.026.

Turning to SRSF7 (UniProt Q16629), the log2 fold change was -0.089. With SNW1 (UniProt Q13573) the figure was -0.048; with TBC1D23 (UniProt Q9NUY8), -0.48 (active); with SLC30A7 (UniProt Q8NEW0), -0.016.
